Screening results from PubChem BioAssay.
Hits are enriched below; roughly 19% of the tested compounds scored in any of these assays.
TDP1 cell CPT: growth inhibition of DT40 Tdp1-/-;hTDP1 cells with camptothecin (screen for TDP1 inhibitors); chicken DT40 Tdp1-/-;hTDP1 cells + 20 nM CPT, ATP luminescence, 48 h; Potency, µM (top dose mostly 46.2 µM), inactives show at the top dose activity change, negative = growth inhibition, actives largely listed as inhibitors; hit rate 12% among 420,000; AID 686979; note: potency is the fitted concentration of half-maximal effect; nearly all actives have a fitted effect of over 55% in size
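Chicken DT40 Tdp1-/- cells stably complemented with human TDP1 were seeded at 400 cells/well in medium containing 20 nM camptothecin, exposed to pin-transferred compounds, and grown at 37 °C for at least 48 hr. Viability was read as ATP luminescence.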
TDP1 cell noCPT: qHTS for Inhibitors of human tyrosyl-DNA phosphodiesterase 1 (TDP1): qHTS in cells in absence of CPT | DT40 Tdp1-/- hTDP1 cells, no CPT, ATP luminescence, 48 h | Potency, µM (doses to about 46.2 µM), for the others: top-dose activity change, negative = growth inhibition, hits mostly inhibitors | hit rate 15% among 420,000; note: potency is the fitted concentration of half-maximal effect; nearly all actives have a fitted effect of over 55% in size
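Growth kinetics read by CellTiter-Glo luminescence after ≥48 hr at 37 °C. Cells: DT40 Tdp1-/- stably carrying human TDP1, 400 per well, compound exposure in the absence of CPT (DMSO vehicle).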
HT1080NT lethal: kills 2HG-producing HT-1080-NT fibrosarcoma cells; HT-1080-NT fibrosarcoma viability, CellTiter-Glo ATP luminescence, 48 h; Potency, µM (titrated, usually from 46.1 µM), for inactives: at the highest dose activity, negative = less viability, actives largely listed as cytotoxic; hit rate 1.6% among 360,000; AID 686970;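 note: NT is the 2HG producing partner of a matched IDH1 knockdown line; potency is the fitted concentration of half-maximal effect; 0% = DMSO-treated cells and -100% = media-only wells without cells; nearly all actives have a fitted effect of over 55% in size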
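Toxicity toward the 2HG-producing NT line was scored as %Activity, normalised to DMSO and no-cell wells, from CellTiter-Glo luminescence after 48 hours' treatment.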
HT1080 IDH1KD tx: HT-1080 IDH1 knockdown cell toxicity (counter line); HT-1080 IDH1 knockdown viability, ATP luminescence, 48 h; Potency, µM (top dose mostly 46.1 µM), without a hit: at the top dose activity, negative = toxicity, actives largely listed as cytotoxic; hit rate 2% among 360,000;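 note: potency is the fitted concentration of half-maximal effect; 0% = DMSO wells and -100% = cell-free medium wells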
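CellTiter-Glo luminescence after 48 h compound exposure at 37 degrees C of IDH1-knockdown HT-1080 cells in 5% FBS RPMI. %Activity scaled between DMSO wells and cell-free media wells, with curves fitted and assigned curve classes.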
IL-1B inflam inh: inhibitors of inflammasome signaling (IL-1 beta secretion); THP-1 LPS/ATP IL-1B secretion, AlphaLISA, 16 h; hits give low values; activity change, % at 57.5 µM; hit rate 4.7% among 360,000; in the data active = activity change below about -50%; inconclusive = mostly about -30% to -49%
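Secreted IL-1B measured by AlphaLISA bead assay after 16 h compound exposure of THP-1 cells; compounds (final up to 57.5 uM) added 1 h before LPS (250 ng/mL) and ATP (1.25 mM) stimulation; lower signal means less secretion.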
* hit, by the source's call; i = inactive; ? = inconclusive; . = not tested or not shown; [ ] = dose if it differs, or a comment. Unless noted, calls come from the whole dose curve; as a rule, active = well fitted curve in the direction sought with a large enough effect; inconclusive = small, poorly fitted or top-dose-only effect, or another doubt; inactive = no such curve, though single readings can be large; an effect the other way counts as inactive or inconclusive. Unless noted, % is set by controls: 0 for no effect and ±100 for the full control effect.

SMILES	TDP1 cell CPT	TDP1 cell noCPT	HT1080NT lethal	HT1080 IDH1KD tx	IL-1B inflam inh
CN(C(=O)COC(=O)CNC(=O)CNC(=O)c1ccc(Cl)cc1Cl)c1ccccc1	-19.8%	?	-1.0%	-0.1%	-143.1*
CCCCC(=O)NC1(C(F)(F)F)C(=O)N(CC(C)C)C2=C1C(=O)CC(C)(C)C2 (stereo unspecified)	?	?	12.1%	11.6%	8.4
Cc1ccccc1CN1C[C@@H]2C[C@@H](c3cn[nH]c3-c3ccc(F)cc3)N3CCC[C@@]23C1=O	18.4µM*	20.6µM*	?	-26.0%	-50.7*
COc1cc(C2CC(=O)Oc3cc(C)c(Cl)c(C)c32)cc(OC)c1OC (stereo unspecified)	?	?	-3.6%	-3.9%	33.5
c1ccc2c(c1)CCN(c1ncnc3c1[nH]c1ccccc13)C2	4.61µM*	4.61µM*	?	?	-83.5*
CCOC(=O)C1CCCN(C(=O)c2cc(S(=O)(=O)N3CCCCC3)c[nH]2)C1 (stereo unspecified)	-0.7%	-9.1%	0.6%	-7.6%	-4.0
COc1ccc2[nH]c3c(NCCC4=CCCCC4)ncnc3c2c1	2.59µM*	2.91µM*	29.1µM*	16.4µM*	-105.1*
O=C(C(=O)N(C1CCCCC1)C1CCCCC1)c1ccccc1	10.3µM*	7.31µM*	-21.8%	?	7.9
COc1ccccc1N1CCN(C(=O)c2cc(=O)c3ccc(C)cc3o2)CC1	?	?	11.0%	-0.9%	9.4
CCC1=NN(C(=O)Cc2ccc(OC)c(OC)c2)C(O)(C(F)(F)F)C1 (stereo unspecified)	-5.0%	-25.8%	7.2%	14.3%	-7.1
C=CCOC(=O)/C=C/C(=O)NC(N)=O	10.3µM*	16.4µM*	3.4%	-2.2%	-19.7
CC1CCCCN1CCNC(=O)c1cc2c(-c3ccccc3F)nn(C)c2s1 (stereo unspecified)	?	?	-10.4%	-24.6%	-27.8
C=CCOc1ccc(CN(C)CC(O)COc2cccc3ccccc23)cc1 (stereo unspecified)	?	?	?	?	-59.2*
CCn1c(SCC(=O)Nc2ccc(C)cc2)nnc1-c1ccc(O)cc1	?	-24.4%	1.7%	-14.7%	10.0
N#Cc1cccc(-c2nc(N3CCNCC3)c3ccccc3n2)c1	?	18.4µM*	.	.	.
COc1ccc(CN2CCCC(CO)(Cc3ccc(F)cc3)C2)cc1C (stereo unspecified)	?	?	-1.1%	-15.5%	-60.9*
CCCc1c(-c2ccc(Cl)cc2)ncn1Cc1ccccc1OC	11.6µM*	20.6µM*	?	?	-1.5
COc1ccc(-c2cc3c(c4c2ccn4C)C2CCC3O2)cn1 (stereo unspecified)	18.4µM*	16.4µM*	12.8%	-0.3%	8.3
CC(C)[C@H](NC(=O)c1ccc(Cl)cc1Cl)C(=O)NNC(=O)c1ccco1	-4.7%	-14.1%	3.6%	17.2%	6.4
Cc1ccc(C(=O)c2cnc3cc4c(cc3c2S(=O)(=O)c2ccccc2)OCCO4)cc1	18.4µM*	23.1µM*	-24.2%	-26.8%	-79.0*
COc1ccccc1N1CCN(C(=O)c2oc3c(c2C)C(=O)CC(C)(C)C3)CC1	14.6µM*	6.51µM*	-5.3%	-2.3%	-6.1
COc1ccc(CN2CCC(C(=O)Nc3ccc(Oc4ccccc4)nc3)CC2)cc1F	20.6µM*	18.4µM*	-0.4%	-1.4%	i
COc1cc2oc(-c3ccc(O)cc3)cc(=O)c2c(OC)c1O	?	?	-1.8%	-13.3%	?
COc1ccc(OC)c(CN2CCN(S(=O)(=O)c3ccccc3)CC2)c1	-1.7%	-20.0%	1.5%	7.1%	24.8
COc1cc(/C=C/C(=O)OCC(=O)NCc2ccco2)ccc1O	20.6µM*	16.4µM*	-14.7%	-19.1%	1.6
SMILES	TDP1 cell CPT	TDP1 cell noCPT	HT1080NT lethal	HT1080 IDH1KD tx	IL-1B inflam inh
COc1ccc(OCC(=O)Nc2cccc3ncccc23)cc1	?	-19.5%	9.2%	6.3%[9.24 µM]	-17.6
O=C1NC(=S)/C(=C\c2ccc(-c3ccccc3Cl)o2)S1	23.1µM*	13µM*	?	?	-3.6
CCOC(=O)c1c(NC(=O)Nc2ccc(Cl)cc2)sc(C)c1C	?	13µM*	8.5%	5.6%	-5.9
COC(=O)[C@]1(Cc2ccccc2)N[C@H](c2ccc(-c3ccccc3)cc2)[C@@H]2C(=O)N(C)C(=O)[C@@H]21	?	?	-9.3%	?	-21.0
O=C(c1ccc2nc(-c3ccccc3)c(-c3ccccc3)nc2c1)N1CCCCC1	?	16.4µM*	0.0%	-0.2%	?
CCc1ccccc1N1CC(c2nnc(NC(=O)c3ccco3)s2)CC1=O (stereo unspecified)	-13.4%	-29.9%	.	.	.
Cc1ccc(S(=O)(=O)NCC2(c3ccccc3)CCN(C)CC2)cc1	-12.3%	11.9%	-1.5%	-23.2%	-65.9*
COc1cccc(C(=O)C2CCCN(C/C=C/c3ccccc3OC)C2)c1 (stereo unspecified)	-29.6%	?	-25.2%	-18.5%	-17.9
CC(Nc1ccc(Cl)cc1)c1cc(Cl)ccc1O (stereo unspecified)	?	18.4µM*	?	?	6.3
CCN(CC)c1ccc(NC(=O)CN2CCN(CC(=O)Nc3ccccc3OC)CC2)cc1	23.1µM*	?	-10.1%	-8.9%	-6.5
Cc1cc(C(=O)CCC(=O)N2CCN(c3ccccc3O)CC2)c(C)s1	?	?	-9.0%	-18.2%	-14.6
CCc1ccc(NC(=O)c2sc3ncnc(N(C)C4CCCCC4)c3c2C)cc1	18.4µM*	20.6µM*	.	.	.
CCN1C(=O)C(Cc2nc3ccccc3c(=O)n2C)c2cc(C)ccc21 (stereo unspecified)	?	25.9µM*	.	.	.
c1ccc(C2CCC(N3CCNCC3)CC2)cc1 (stereo unspecified)	-14.3%	-10.0%	-8.8%	0.8%	14.4
CC1CC(C)(C)Nc2ccc(N=O)cc21 (stereo unspecified)	2.31µM*	1.84µM*	14.6µM*	18.4µM*	-105.3*
O=C1C(Cl)=C(Nc2ccccc2)C(=O)c2ccccc21	2.06µM*	2.91µM*	2.3%	2.4%	-107.0*
CCOC(=O)c1ccc(NC(=O)C2=C(C)Nc3nc(SCc4ccc(Cl)cc4)nn3C2c2ccc(C)cc2)cc1 (stereo unspecified)	-15.2%	-3.2%	.	.	.
CN(CCOc1ccccc1)S(=O)(=O)c1ccc2oc3ccccc3c2c1	?	23.1µM*	0.0%	-6.9%	-19.2
O=C(NC1CCSc2ccccc21)c1cccc([N+](=O)[O-])c1 (stereo unspecified)	?	-49.7%	-2.4%	-0.3%	?
Oc1ccc2c(c1)c1c3n2CCNC3CCC1 (stereo unspecified)	7.8%	-16.3%	3.8%	11.0%	4.3
CCCS(=O)(=O)c1c(S(=O)(=O)CCC)c2cc(CC)ccn2c1C(=O)c1ccc(Cl)cc1	14.6µM*	-26.0%	.	.	.
